PubChem BioAssay AID588591 (National Center for Advancing Translational Sciences (NCATS), 2011)
About 4,700 (1.2%) of roughly 390,000 compounds were called active. About 4% were inconclusive and are not listed. The full list was thinned out, with actives kept by preference. A number with no mark means an inactive call. Calls follow the shape of the dose curve; as a rule, active = well fitted inhibition curve with a large enough effect; inconclusive = small, poorly fitted or top-dose-only effect, or another doubt; inactive = no such curve, though single readings can be large or run the other way.

biological target: DNA polymerase eta (Homo sapiens) (UniProt Q9Y253); assay: qHTS for Inhibitors of Polymerase Eta; conditions: recombinant Pol eta, fluorescent DNA replication assay; series mostly up to 114 µM; activity change, negative = inhibition: at the top concentration
Sequence (Q9Y253 whole entry, looked up): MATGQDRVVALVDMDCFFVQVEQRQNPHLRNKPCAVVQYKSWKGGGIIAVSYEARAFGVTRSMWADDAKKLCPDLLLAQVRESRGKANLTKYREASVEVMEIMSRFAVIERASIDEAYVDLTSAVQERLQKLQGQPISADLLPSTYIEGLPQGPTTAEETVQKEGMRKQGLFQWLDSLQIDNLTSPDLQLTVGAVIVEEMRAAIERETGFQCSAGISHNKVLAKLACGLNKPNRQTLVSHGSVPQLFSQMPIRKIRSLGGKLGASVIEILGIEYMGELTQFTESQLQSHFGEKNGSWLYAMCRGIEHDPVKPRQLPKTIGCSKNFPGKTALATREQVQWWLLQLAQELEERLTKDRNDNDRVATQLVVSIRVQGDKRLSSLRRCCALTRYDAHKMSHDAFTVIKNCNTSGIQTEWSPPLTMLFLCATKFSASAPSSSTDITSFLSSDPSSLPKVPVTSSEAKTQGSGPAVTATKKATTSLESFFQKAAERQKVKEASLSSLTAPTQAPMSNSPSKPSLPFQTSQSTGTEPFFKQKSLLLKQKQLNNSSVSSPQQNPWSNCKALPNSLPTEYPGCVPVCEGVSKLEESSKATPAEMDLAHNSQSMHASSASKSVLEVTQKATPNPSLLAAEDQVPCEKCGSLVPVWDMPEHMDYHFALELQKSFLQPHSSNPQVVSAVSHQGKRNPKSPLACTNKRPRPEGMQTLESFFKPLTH
How it was run: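 Pol eta (10 nM) was preincubated with compounds for 15 min at room temperature, after which fluorescent replication substrate (50 nM final) was added to start the reaction. Fluorescence was read kinetically at 0 and 10 min.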
% is scaled to controls: 0 for no effect and ±100 for the full control effect; potency is read from the fitted curve at half-maximal effect.

Compound	activity change, negative = inhibition	Potency
CCN1CCN(c2cc(C)c3cc(NC(=O)c4cc(Cl)ccc4OC)ccc3n2)CC1	2.16%	
CC(C)(C)CC(=O)Nc1nnc(SCC(=O)NCc2cccs2)s1	-15.9%	
Cc1cccc(N2CCN(C(=O)CCSCc3ccccc3F)CC2)c1C	-12.4%	
CCOc1ccccc1/C=c1\sc2nc(-c3ccco3)nn2c1=O		7.94 µM (active)
Cc1noc(C)c1NC(=O)Nc1cccc2c1O[C@H](CN(C)C(=O)Nc1ccccc1)[C@@H](C)CN([C@H](C)CO)C2=O	-18.9%	
Cc1ccc(-c2cc(-c3coc4ccccc4c3=O)c3c(n2)-c2cc(Cl)ccc2OC3)cc1	-2.19%	
CCOc1cccc(CNC(=O)c2ccc(N3CCCC3)c(NC(=O)Nc3ccccc3CC)c2)c1	-10.1%	
COc1ccc(NC(=O)CCCc2nnc3n(CCC(C)C)c(=O)c4sccc4n23)c(OC)c1	-2.66%	
CCOC(=O)c1cc(OC(=O)c2ccccc2Cl)n(-c2ccccc2)n1	-22.5%	
COc1ccccc1-n1c(C)nc2cc(C(=O)NCc3ccc4c(c3)OCO4)ccc21	-18.8%	
O=C(Nc1nnc(S(=O)(=O)N2CCCc3ccccc32)s1)c1cccc(F)c1		50.1 µM (active)
O=C(C1=C(O)C(=O)N(c2ncccn2)C1c1cccs1)c1ccco1 (stereo not drawn)		79.4 µM (active)
CC(=O)c1ccc(NC(=O)CSc2c(C(C)C)cnc3c2c(=O)n(C)c(=O)n3C)cc1	-13.3%	
COc1ccc(Cl)cc1-n1c(CCC(=O)O)ccc1-c1ccc(C)cc1	-0.718%	
CCN(CC)S(=O)(=O)c1ccc2c(c1)nc(CN(C)C(=O)Nc1ccc(Cl)cc1)n2C	-11%	
CCCN1CN=C(NS(=O)(=O)c2ccc(NC(C)=O)cc2)NC1	-13.5%	
Cc1oc2c(c1C(=O)Nc1ccc(F)c(F)c1)C1=NCCN1C=N2	-11.1%	
COC(=O)c1c(NC(=O)c2ccc(Cl)c(Cl)c2)sc2c1CCCC2	-18.5%	
COc1ccc(S(=O)(=O)c2c(Nc3ccc(C)cc3)sc(C(=O)c3ccc(C)cc3)c2N)cc1	-1.29%	
COc1cc(O)c2c(=O)c3c(O)c(O)ccc3oc2c1OC	-13.2%	
O=C(Nc1ccc(OC(F)(F)F)cc1)C1CCCN(S(=O)(=O)c2ccc(Br)s2)C1 (stereo not drawn)	-15.9%	
COc1cc2nc(SCc3ccc(F)cc3)n3nc(CCn4c(C)nc5ccccc54)nc3c2cc1OC	-8.04%	
COc1cc(CCC(=O)OCC(=O)Nc2cccc(S(N)(=O)=O)c2)cc(OC)c1OC	-22.8%	
CCc1cc(C(=O)Nc2nnc(C3CC3)s2)sc1C		50.1 µM (active)

Compound	activity change, negative = inhibition	Potency
Cc1c(C)n2c(SCC(=O)N3CCCC3)nnc2[nH]c1=O	-18.5%	
CCOc1ccc(N(C)S(=O)(=O)c2cc(-c3cnc(C)o3)ccc2OC)cc1	-6.45%	
COc1ccc(CNC(=O)c2ccc3c(c2)nc2n3CCOC2)c(OC)c1	-11.4%	
COc1cc(/C=C/C(=O)OCC(=O)NC(=O)NCc2ccccc2)ccc1OCC#N	-9.71%	
C[C@H](CO)N1C[C@H](C)[C@H](CN(C)C(=O)Nc2ccc(C(F)(F)F)cc2)Oc2c(NC(=O)c3ccncc3)cccc2C1=O		89.1 µM (active)
COc1ccc(-c2cc(NCc3ccc(F)cc3)n3cnnc3n2)cc1	-10.6%	
COc1ccc(N(CC(=O)NCCc2ccc(Cl)cc2)S(=O)(=O)c2c(C)nn(C)c2C)cc1	-14%	
COC(=O)c1ccc(-c2nc3cc(NC(C)=O)ccc3o2)cc1	0.0029%	
COCCCn1c(Cc2csc(Nc3cccc(Cl)c3)n2)nnc1SCC(=O)OC1CCCCC1		7.94 µM (active)
COc1cc(Cl)ccc1Nc1ncc(C(=O)N2CCN(c3ccccc3OC)CC2)c2ccccc12	-7.62%	
COc1ccc(NC(=O)Cn2c(=O)n(CCC(C)C)c(=O)c3cccnc32)cc1Cl	-9.44%	
O=C(COc1ccccc1F)OCc1cc(=O)n2nc(C3CCCCC3)sc2n1	-18%	
COc1cc(OC)c(NC(=O)c2cc(S(=O)(=O)N3CCCC3)cn2C)cc1Cl	-11.9%	
CCC1=Nc2cc(C(=O)NCCCOC(C)C)ccc2Sc2ccc(C)cc21	-13.6%	
CN(Cc1ccco1)S(=O)(=O)c1nnc(NC(=O)c2ccccc2)s1	-18.2%	
Cc1ccccc1NC(=O)CN1C(=O)N/C(=C\c2cccn2-c2cccc(C(=O)O)c2)C1=O		3.16 µM (active)
CCOc1ccccc1C(=O)Nc1ccc(S(=O)(=O)N2CCCCC2c2cccnc2)cc1 (stereo not drawn)	-5.58%	
CCN(CC(=O)NCc1cccs1)C(=O)c1cccc(S(=O)(=O)Nc2ccccc2OC)c1	-25.1%	
CCCCCn1c(CCCNC(=O)c2ccccc2OC)nc2ccccc21	-9.44%	
COc1ccc(S(=O)(=O)NCCSc2nnnn2-c2ccccc2)cc1	-11%	
CCCCn1c(=N)c(S(=O)(=O)c2ccccc2)cc2c(=O)n3cccc(C)c3nc21	-22.5%	
CCC(CC)c1nn2cc(-c3ccccc3)nc2s1	-11.7%	
O=C(c1ccc(CS(=O)Cc2ccccc2Cl)o1)N1CCN(c2ccccc2)CC1 (stereo not drawn)	-11%	
COc1cccc(NC(=O)CSC2=Nc3ccccc3C3=NC(CC(=O)NC4CCCCC4)C(=O)N23)c1 (stereo not drawn)	-0.885%	

Compound	activity change, negative = inhibition	Potency
CCc1ccc(NS(=O)(=O)c2ccc3[nH]cc(C(=O)NCCc4cccc(C)c4)c(=O)c3c2)cc1	-14.7%	
CCOc1ccc(CNC(=O)CCc2c(C)nn(-c3ccc(N4CCCCC4)nn3)c2C)cc1	15.4%	
Cc1ccccc1S(=O)(=O)N1[C@@H](c2cccc(Cl)c2)C(C(=O)O)=CC[C@H]1c1ccc(Cl)cc1		89.1 µM (active)
O=C(Nc1ccc(C(=O)OCc2cc(=O)n3nc(C4CC4)sc3n2)cc1)c1ccc(F)cc1	3.99%	
O=C(CSC1=Nc2ccccc2C2=NC(CC(=O)NCc3ccco3)C(=O)N12)NCc1ccco1 (stereo not drawn)		15.8 µM (active)
N#Cc1c(N2CCCCC2)nc(N)c2c(N)nc(SCC(=O)O)cc12		22.4 µM (active)
CN1OC(COC(=O)c2ccc(Cl)cc2)CC1c1ccccc1 (stereo not drawn)	-10%	
Cc1ccc(OCC(=O)Nc2ccccc2C(=O)NC2CC2)cc1C	3.79%	
CN(C)S(=O)(=O)c1cccc(-c2nn(-c3ccccc3)cc2/C=C2\SC(=S)N(CC(=O)O)C2=O)c1		35.5 µM (active)
CCc1cccc(NC(=O)CN(C)S(=O)(=O)c2ccc3[nH]c4c(c3c2)CCCC4)c1	-8.51%	
Cc1csc2nc(COc3ccc(NC(=O)COc4ccccc4)cc3)cc(=O)n12	-12.8%	
CC(C)(C)NC(=O)CSc1nc(-c2ccc(F)cc2)cc(C(F)(F)F)n1	-14.9%	
CC1CCN(S(=O)(=O)c2ccc(S(=O)(=O)NCc3ccco3)cc2)CC1	10.3%	
Cc1sc(C2C(C#N)=C(N)N(c3cccc(Cl)c3)C3=C2C(=O)CCC3)cc1CN1CCOCC1 (stereo not drawn)	-8.01%	
CCOC(=O)c1ccc(NC(=O)Cn2c(=O)cc(C)c3c(C)nn(-c4cccc(F)c4)c32)cc1	-12%	
CC(=O)c1sc(N2C(=O)c3oc4ccccc4c(=O)c3C2c2ccc(C)cc2)nc1C (stereo not drawn)	-12.5%	
COc1ccc(C)cc1NC(=O)c1[nH]c(C)c(C(C)=O)c1C	-13.9%	
O=C(Nc1ccc2nc(SCC(=O)N3CCCc4ccccc43)sc2c1)c1ccc(F)cc1	1.28%	
COc1ccc(SCc2cc(=O)c3ccc(C)c(C)c3[nH]2)cc1	-3.7%	
Oc1c(C(c2ccccc2Cl)N2CCOCC2)sc2nc(-c3ccco3)nn12 (stereo not drawn)	-7.9%	
COc1ccc(C(=O)Nc2nc(-c3ccc(OC)cc3)c(-c3ccc([N+](=O)[O-])cc3)s2)cc1		79.4 µM (active)
CCOc1ccc(S(=O)(=O)N2CCC(C(=O)NCc3ccccn3)CC2)cc1Cl	2.78%	
O=C(CN1C(=O)c2cccc3cccc1c23)Nc1ccccc1		50.1 µM (active)
Oc1ccc(Cn2cc[nH]c2=S)cc1	-4.7% [at 57.1 µM]	

Compound	activity change, negative = inhibition	Potency
O=C(COC(=O)c1ccc([N+](=O)[O-])o1)NC12CC3CC(CC(C3)C1)C2		79.4 µM (active)
O=C(CCSCc1cccc(F)c1)NCc1ccccc1	11.9%	
CCOc1ccccc1N(CC)C(=O)c1cc2ccc3cccnc3c2[nH]1	-2.25%	
Cc1ccc(OCC(=O)Nc2ccc3oc(=O)ccc3c2)cc1C	2%	
Cc1ccc(NS(=O)(=O)c2ccc3c(c2)n(C)c(=O)c(=O)n3C)c(C)c1	-4.89%	
Cc1ccccc1NC(=O)Cn1c(=O)n(CCc2ccccc2)c(=O)c2ccccc21	-18.2%	
C=CCSc1nnc(N2C(=O)C(O)=C(C(=O)c3ccco3)C2c2ccc(F)cc2)s1 (stereo not drawn)	-17.6%	
O=C(O)c1cccc2c1C(=O)N(C1CCCCC1)C2		31.6 µM (active)
Cc1cccc(Nc2nc(C)nc(N)c2S(=O)(=O)c2ccccc2)c1	-6.89%	
COc1ccc(-c2nc3ccc(C(=O)NCc4ccc(C)cc4)cc3nc2-c2ccc(OC)cc2)cc1	-17.2%	
O=C(O)CCC(=O)N(Cc1cccs1)Cc1cccs1		20 µM (active)
C=C(C)C(=O)Nc1cccc(C2=NOC3(C2)C[C@H](C(N)=O)N(C(=O)C(c2ccccc2)c2ccccc2)C3)c1 (stereo partly drawn)		3.98 µM (active)
COc1ccc(CC(=O)Nc2sc(Cc3ccccc3)c(C)c2C(N)=O)cc1	-6.32%	
CCC(=O)N1CCc2cc(Br)cc(S(=O)(=O)CCC(=O)N3CCN(c4ccc(F)cc4)CC3)c21	-12.4%	
Cc1cccc2nc(-c3ccc(Cl)s3)c(Nc3ccc4c(c3)OCCO4)n12	-5.2%	
COCCN(Cc1ccco1)C(=O)Cn1ncc2c([nH]c3ccccc32)c1=O	-3.2%	
CCN(C(=O)COC(=O)CCC(=O)c1cccs1)C1CCCCC1	-2.01%	
COc1ccc(CNC(=O)Cc2coc3ccc(C(C)C)cc23)cc1	-8.76%	
Cc1nc2c(C(=O)NCc3ccc4c(c3)OCO4)c[nH]n2c(=O)c1Cc1ccccc1F		89.1 µM (active)
CC(CNC(=O)c1nnc(Cc2cccc(F)c2)o1)c1ccccc1 (stereo not drawn)	-15.9%	
COc1ccc(CCNCc2c(C(=O)O)c(C)n(Cc3cccc(C)c3)c2C)cc1OC	-19.4%	
